From PubChem BioAssay
The source made the active and inactive calls.

How the values were obtained:
[1] = E. coli DRC41 culture turbidity changes, primary screen, E. coli filamentation inducer project, strain DRC41, OD650, 48 h (AID 1152);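 further: E. coli MC1000 strain DRC41 lacking acrAB efflux pump and sulA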; conditions: E. coli DRC41 (acrAB sulA), higher = more signal, called active from +8 up or from −8 down
[2] = small-molecule binders of probe aLefty1, primary screen, biochemical, small-molecule microarray, 635/667 nm fluorescence (AID 1153); conditions: higher = more signal;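 further: score merges spot fluorescence with signal-to-noise ratio from the scanned slide images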
[3] = PSAC antagonists in infected red cells, primary screen, cell-based, P. falciparum Indochina, OD700, 1 h (AID 1154); conditions: P. falciparum Indochina infected RBC osmotic lysis, higher = more signal, called active from +8 up or from −8 down
[4] = PSAC antagonists in infected red cells, primary screen, cell-based, P. falciparum Indochina, OD700, 2 h (AID 1155);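 further: lysis reports solute entry through the parasite surface anion channel PSAC; channel blockers reduce lysis of infected cells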; conditions: P. falciparum Indochina infected erythrocytes, osmotic lysis OD700; higher = more signal, called active from +8 up or from −8 down
[5] = osmotic lysis modulators in infected erythrocytes, primary screen, PSAC antagonist project, cell-based, P. falciparum Indochina, OD700, 3 h (AID 1156); conditions: higher = more signal, called active from +8 up or from −8 down
[6] = PSAC antagonists in infected red cells, primary screen, cell-based, P. falciparum Indochina, OD700, 18 h (AID 1157); conditions: P. falciparum Indochina infected erythrocytes, osmotic lysis OD700, 18 h; higher = more signal, called active from +8 up or from −8 down
[7] = modulators of S6 phosphorylation in cells, primary screen, cell-based, A549, cytoblot, luminescence, serum-stimulated (AID 1158); conditions: A549 phospho-S6 cytoblot, 5 h, higher = more signal;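 further: serum-stimulated A549 lung adenocarcinoma cells; signal is phosphorylated S6 detected by cytoblot immunostaining with HRP secondary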
[8] = biological target: NADPH oxidase 2 (Homo sapiens) (UniProt P04839); assay: NOX2-dependent H2O2 signal modulators, primary screen, NOX inhibitor project, cell-based, HEK293-NOX2, PMA-stimulated, Amplex Red fluorescence (AID 1159); conditions: 45 min, higher = more signal, called active from +8 up or from −8 down; further: test concentration not given here
[9] = biological target: NADPH oxidase 4 (Homo sapiens) (UniProt Q9NPH5); assay: NOX4-dependent H2O2 signal modulators, primary screen, NOX inhibitor project, cell-based, HEK293-NOX4, tetracycline-induced, Amplex Red fluorescence (AID 1160); conditions: 45 min, higher = more signal, called active from +8 up or from −8 down
[10] = biological target: NADPH oxidase 5 (Homo sapiens) (UniProt Q96PH1); assay: NOX5-dependent H2O2 signal modulators, primary screen, NOX inhibitor project, cell-based, HEK293-NOX5, Amplex Red fluorescence (AID 1161); conditions: HEK293-NOX5, ionomycin, 45 min, higher = more signal
[11] = A549 cell viability effects, profiling panel, calcein-AM fluorescence, 48 h, basal (AID 1162); conditions: higher = more signal; further: test concentration not given here
[12] = adipocyte viability effects, profiling panel, cell-based, 3T3-L1 adipocytes, calcein-AM fluorescence, 48 h, basal (AID 1163); conditions: 3T3-L1 adipocytes viability, higher = more signal; further: test concentration not given here
[13] = HepG2 cell viability effects, profiling panel, calcein-AM fluorescence, 48 h, basal (AID 1164); conditions: higher = more signal; further: test concentration not given here
[14] = MM1S cell viability effects, profiling panel, calcein-AM fluorescence, 48 h, basal (AID 1165); conditions: higher = more signal;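 further: viability of MM1S multiple myeloma cells under basal unstimulated conditions; test concentration not given here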
[15] = basal RPMI8226 viability, no added stimulus, profiling panel, cell-based, calcein-AM fluorescence, 48 h, PK04 Diversity Set (AID 1166); conditions: RPMI8226 myeloma viability, higher = more signal;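 further: cells grown under basal conditions without added stimulus; test concentration not given here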
[16] = basal HepG2 mitochondrial membrane potential changes, profiling panel, cell-based, JC-1 fluorescence, 24 h, 100 nL compound (AID 1167); conditions: higher = more signal; further: test concentration not given here
[17] = basal 3T3-L1 adipocyte mitochondrial potential changes, profiling panel, cell-based, JC-1 fluorescence, 3T3-L1 adipocytes, 24 h, 100 nL compound (AID 1168); conditions: JC-1 mitochondrial fluorescence, higher = more signal, called active from +8 up or from −8 down; further: test concentration not given here
[18] = basal RPMI8226 mitochondrial membrane potential changes, profiling panel, cell-based, JC-1 fluorescence, 24 h, 100 nL compound (AID 1169); conditions: RPMI8226 myeloma, JC-1 mitochondrial potential fluorescence, higher = more signal; further: test concentration not given here
[19] = basal MM1S mitochondrial membrane potential changes, profiling panel, cell-based, JC-1 fluorescence, 24 h, 100 nL compound (AID 1170); conditions: higher = more signal; further: test concentration not given here
[20] = A549 lung cancer cell viability effects, profiling panel, resazurin fluorescence, 24 h, PK04 Diversity Set (AID 1171); conditions: higher = more signal, called active from +8 up or from −8 down; further: test concentration not given here

Sequence of NADPH oxidase 5 (Homo sapiens) (Q96PH1 whole entry, looked up): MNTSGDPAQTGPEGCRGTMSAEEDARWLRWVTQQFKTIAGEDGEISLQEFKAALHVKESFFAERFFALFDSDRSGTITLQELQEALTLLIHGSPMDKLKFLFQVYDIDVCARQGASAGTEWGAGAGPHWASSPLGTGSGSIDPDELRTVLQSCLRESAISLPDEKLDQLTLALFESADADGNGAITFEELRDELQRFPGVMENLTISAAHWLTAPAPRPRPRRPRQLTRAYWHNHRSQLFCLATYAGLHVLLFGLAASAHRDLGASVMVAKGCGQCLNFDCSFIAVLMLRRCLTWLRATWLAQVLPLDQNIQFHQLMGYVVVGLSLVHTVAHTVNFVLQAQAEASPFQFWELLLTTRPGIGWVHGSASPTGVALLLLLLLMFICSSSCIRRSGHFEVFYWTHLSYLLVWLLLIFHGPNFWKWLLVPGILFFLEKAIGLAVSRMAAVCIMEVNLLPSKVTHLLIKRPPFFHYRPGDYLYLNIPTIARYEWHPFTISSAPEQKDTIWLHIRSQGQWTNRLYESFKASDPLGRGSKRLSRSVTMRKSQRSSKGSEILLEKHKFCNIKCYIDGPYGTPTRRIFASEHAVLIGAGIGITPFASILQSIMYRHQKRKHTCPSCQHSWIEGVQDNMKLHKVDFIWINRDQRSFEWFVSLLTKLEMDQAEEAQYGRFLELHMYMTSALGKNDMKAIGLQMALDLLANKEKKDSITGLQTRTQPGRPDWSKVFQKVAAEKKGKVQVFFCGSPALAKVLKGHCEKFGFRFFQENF
Sequence of NADPH oxidase 4 (Homo sapiens) (Q9NPH5 whole entry, looked up): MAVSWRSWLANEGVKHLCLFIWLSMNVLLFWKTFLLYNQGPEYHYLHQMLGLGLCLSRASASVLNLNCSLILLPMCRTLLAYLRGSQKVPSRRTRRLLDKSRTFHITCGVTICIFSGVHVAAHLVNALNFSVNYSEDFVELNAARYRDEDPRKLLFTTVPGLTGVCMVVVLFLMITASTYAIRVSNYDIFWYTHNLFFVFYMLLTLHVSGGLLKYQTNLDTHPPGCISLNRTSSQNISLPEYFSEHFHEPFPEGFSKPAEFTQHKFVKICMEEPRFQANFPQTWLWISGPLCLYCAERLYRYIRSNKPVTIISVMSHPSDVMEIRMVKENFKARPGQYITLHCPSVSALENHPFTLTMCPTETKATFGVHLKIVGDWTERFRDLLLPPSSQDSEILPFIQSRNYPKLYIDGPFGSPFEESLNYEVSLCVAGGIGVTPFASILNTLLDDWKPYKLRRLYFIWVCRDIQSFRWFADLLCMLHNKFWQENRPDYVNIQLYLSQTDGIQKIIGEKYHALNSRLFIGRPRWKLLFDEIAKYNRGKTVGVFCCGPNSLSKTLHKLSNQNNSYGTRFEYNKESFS
Sequence of NADPH oxidase 2 (Homo sapiens) (P04839 whole entry, looked up): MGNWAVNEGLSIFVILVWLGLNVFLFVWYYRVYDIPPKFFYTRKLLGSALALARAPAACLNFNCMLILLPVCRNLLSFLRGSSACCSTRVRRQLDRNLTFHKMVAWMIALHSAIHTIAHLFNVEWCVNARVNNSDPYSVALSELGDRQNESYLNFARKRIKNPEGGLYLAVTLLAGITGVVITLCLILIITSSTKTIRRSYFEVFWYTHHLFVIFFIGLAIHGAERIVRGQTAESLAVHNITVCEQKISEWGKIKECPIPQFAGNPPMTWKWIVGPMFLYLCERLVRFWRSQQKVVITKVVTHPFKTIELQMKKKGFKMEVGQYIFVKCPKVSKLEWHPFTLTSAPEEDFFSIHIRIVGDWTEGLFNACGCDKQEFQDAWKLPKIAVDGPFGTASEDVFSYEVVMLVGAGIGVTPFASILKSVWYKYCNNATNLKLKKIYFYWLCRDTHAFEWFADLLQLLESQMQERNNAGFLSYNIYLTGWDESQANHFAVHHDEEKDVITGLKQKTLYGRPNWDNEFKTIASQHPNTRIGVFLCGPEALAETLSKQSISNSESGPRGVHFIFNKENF

COC(=O)[C@@]1(CCC(=O)OC(C)(C)C)N=C(c2ccc(OCCCO)cc2)O[C@H]1c1ccccc1CN=[N+]=[N-]
z-score [1]: -0.0301 (inactive)
composite z-score [2]: 0.437
z-score [3]: 21.3 (active)
z-score [4]: 6.25 (inactive)
z-score [5]: 0.765 (inactive)
z-score [6]: 1.4 (inactive)
z-score [7]: -0.184
z-score [8]: -1.47 (inactive)
z-score [9]: -0.475 (inactive)
z-score [10]: -0.802
z-score [11]: -1.06
z-score [12]: -1.3
z-score [13]: -2.51
z-score [14]: -3.2
z-score [15]: -3.95
z-score [16]: -1.7
z-score [17]: -0.472 (inactive)
z-score [18]: -1.12
z-score [19]: -1.73
z-score [20]: -0.227 (inactive)

COc1ccc(CCNC(=O)[C@@]2(Sc3ccc(C)cc3)CC(=O)N(C(C)C)[C@@H]2c2ccc(CO)cc2)cc1
z-score [1]: -0.58 (inactive)
composite z-score [2]: 0.0391
z-score [3]: 2.36 (inactive)
z-score [4]: 0.741 (inactive)
z-score [5]: 0.152 (inactive)
z-score [6]: 0.549 (inactive)
z-score [7]: -0.21
z-score [8]: -0.575 (inactive)
z-score [9]: -1.16 (inactive)
z-score [10]: -2.03
z-score [11]: 0.353
z-score [12]: 0.356
z-score [13]: -0.453
z-score [14]: -0.169
z-score [15]: 0.0991
z-score [16]: -0.41
z-score [17]: 0.0372 (inactive)
z-score [18]: 0.043
z-score [19]: 0.277
z-score [20]: -0.107 (inactive)

COC(=O)[C@@]1(Cc2ccccc2)[C@H]2c3cc(C(=O)N4CCCC4)n(Cc4ccc(C(F)(F)F)nc4)c3C[C@H]2CN1C(=O)c1ccccc1
z-score [1]: -1.31 (inactive)
composite z-score [2]: 0.689
z-score [3]: 2.24 (inactive)
z-score [4]: 0.145 (inactive)
z-score [5]: 1.45 (inactive)
z-score [6]: 0.444 (inactive)
z-score [7]: -0.467
z-score [8]: 0.262 (inactive)
z-score [9]: 0.396 (inactive)
z-score [10]: -3.03
z-score [11]: -0.567
z-score [12]: 1.88
z-score [13]: -0.499
z-score [14]: -0.331
z-score [15]: -1.59
z-score [16]: 1.5
z-score [17]: -0.657 (inactive)
z-score [18]: -0.561
z-score [19]: -0.796
z-score [20]: 0.263 (inactive)

C=C(COC)C(=O)CC[C@@H](OC(C)=O)c1ccc(OCCO)cc1
z-score [1]: -0.297 (inactive)
composite z-score [2]: -0.007
z-score [3]: 2.52 (inactive)
z-score [4]: 0.27 (inactive)
z-score [5]: 0.133 (inactive)
z-score [6]: 0.0871 (inactive)
z-score [7]: 0.239
z-score [8]: -0.352 (inactive)
z-score [9]: -0.885 (inactive)
z-score [10]: -0.112
z-score [11]: 0.453
z-score [12]: 0.327
z-score [13]: -0.446
z-score [14]: -3.18
z-score [15]: -0.311
z-score [16]: -1.28
z-score [17]: -0.979 (inactive)
z-score [18]: -0.652
z-score [19]: -0.655
z-score [20]: -0.412 (inactive)

CC(C)[C@@H](C(=O)O)n1cc(-c2ccccc2)nn1
z-score [1]: -1.08 (inactive)
composite z-score [2]: 0.241
z-score [3]: 0.354 (inactive)
z-score [4]: 0.217 (inactive)
z-score [5]: -0.406 (inactive)
z-score [6]: 0.0394 (inactive)
z-score [7]: -0.299
z-score [8]: -0.7 (inactive)
z-score [9]: 0.521 (inactive)
z-score [10]: -0.167
z-score [11]: -0.633
z-score [12]: -0.582
z-score [13]: -0.354
z-score [14]: -0.117
z-score [15]: -0.887
z-score [16]: -1.36
z-score [17]: -1.2 (inactive)
z-score [18]: 0.00787
z-score [19]: 0.00093
z-score [20]: -0.423 (inactive)

COC(=O)[C@@]1(Cc2ccc(F)cc2)[C@H]2c3cc(C(=O)N(C)C)n(CCO)c3C[C@H]2CN1C(=O)c1ccccc1
z-score [1]: -0.285 (inactive)
composite z-score [2]: 0.0774
z-score [3]: 0.0154 (inactive)
z-score [4]: -0.687 (inactive)
z-score [5]: -1.25 (inactive)
z-score [6]: -1.27 (inactive)
z-score [7]: 1.8
z-score [8]: 0.254 (inactive)
z-score [9]: 1.68 (inactive)
z-score [10]: -2.18
z-score [11]: -0.371
z-score [12]: -0.173
z-score [13]: 0.318
z-score [14]: 0.563
z-score [15]: 0.382
z-score [16]: -2.03
z-score [17]: -0.453 (inactive)
z-score [18]: 0.161
z-score [19]: 0.243
z-score [20]: -1.59 (inactive)

CC1CC/C=C\[C@H]2OC34C=CCN(c5ccc(Cl)cc5)C(=O)[C@H]3N(CCCO)C(=O)[C@]4(C)C2C(=O)O1 (stereo not given in full)
z-score [1]: -0.836 (inactive)
composite z-score [2]: 0.135
z-score [3]: 0.113 (inactive)
z-score [4]: 0.66 (inactive)
z-score [5]: -0.338 (inactive)
z-score [6]: 0.356 (inactive)
z-score [7]: -0.264
z-score [8]: 1.5 (inactive)
z-score [9]: -1.22 (inactive)
z-score [10]: 2.34
z-score [11]: 0.606
z-score [12]: 0.208
z-score [13]: -0.865
z-score [14]: 1.04
z-score [15]: 0.338
z-score [16]: -0.713
z-score [17]: -0.887 (inactive)
z-score [18]: -0.294
z-score [19]: 1.86
z-score [20]: -0.6 (inactive)

CCCCN1CC=CC23O[C@@H]4/C=C\CCC(C)OC(=O)C4[C@H]2C(=O)N(C(C)CO)[C@@H]3C1=O (stereo not given in full)
z-score [1]: 0.0581 (inactive)
composite z-score [2]: -0.331
z-score [3]: 1.82 (inactive)
z-score [4]: -0.0918 (inactive)
z-score [5]: 1.19 (inactive)
z-score [6]: 0.16 (inactive)
z-score [7]: -0.0969
z-score [8]: 0.809 (inactive)
z-score [9]: -0.42 (inactive)
z-score [10]: 1.27
z-score [11]: -0.425
z-score [12]: -0.708
z-score [13]: 0.201
z-score [14]: 0.646
z-score [15]: -0.474
z-score [16]: -0.318
z-score [17]: -0.382 (inactive)
z-score [18]: -0.726
z-score [19]: -1.13
z-score [20]: -0.016 (inactive)

CCOC(=O)C1=C(C(=O)OCC)N(S(=O)(=O)CC[Si](C)(C)C)[C@H](c2ccccc2)CC1
z-score [1]: -0.941 (inactive)
composite z-score [2]: 0.174
z-score [3]: 1.23 (inactive)
z-score [4]: 0.763 (inactive)
z-score [5]: 0.106 (inactive)
z-score [6]: 0.19 (inactive)
z-score [7]: -0.405
z-score [8]: -0.135 (inactive)
z-score [9]: 0.232 (inactive)
z-score [10]: 0.134
z-score [11]: -2.6
z-score [12]: -0.872
z-score [13]: -2.78
z-score [14]: -1.02
z-score [15]: -4.13
z-score [16]: 3.63
z-score [17]: -0.0617 (inactive)
z-score [18]: -0.982
z-score [19]: -3.04
z-score [20]: 0.571 (inactive)
